Among all 5,500 compounds or so, about 2,000 (36%) were called active. Another 18% or so got no clear call; they are omitted. Cut-off read from the data, not from the text of the source: active = normalized growth mostly below about 0.91 (no sharp cut-off); inconclusive = no clear call, values can overlap the other calls; inactive = mostly above about 0.92. Some of the results follow.
Experiment: chemical genetic growth profiling, strain panel (AID 1159580);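 note: tested at 20 µM; growth read once vehicle control cultures reached saturation at 30 °C; 1 = growth at the plate median or of vehicle wells; lower values mean less growth of the strain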
Conditions: S. cerevisiae deletion strains, growth OD

Measured: normalized growth

C#CCOC(=O)C1=CCCN(C)C1
inactive: locus YAL013W, strain DEP1, hits give low values 1.01 | locus YAL040C, strain CLN3, hits give low values 1.02 | locus YDR363W, strain ESC2, hits give low values 0.986 | locus YER002W, strain NOP16, hits give low values 1.03 | locus YGR078C, strain PAC10, hits give low values 1.01 | locus YGR229C, strain SMI1, hits give low values 1.01 | locus YMR263W, strain SAP30, hits give low values 1 | locus YMR307W, strain GAS1, hits give low values 0.959 | locus YNL153C, strain GIM3, hits give low values 1.03 | locus YNL175C, strain NOP13, hits give low values 1.01 | locus YNL197C, strain WHI3, hits give low values 0.99 | locus YNL224C, strain SQS1, hits give low values 0.998 | locus YNL322C, strain KRE1, hits give low values 1 | locus YOR083W, strain WHI5 (second series), hits give low values 1

CC(C)(N)Cc1ccccc1
inactive: locus YHR030C, strain SLT2, hits give low values 1.02 | locus YHR079C, strain IRE1, hits give low values 1.02 | locus YJL095W, strain BCK1, hits give low values 1 | locus YJR066W, strain TOR1, hits give low values 0.947 | locus YLR113W, strain HOG1, hits give low values 0.965 | locus YNL183C, strain NPR1, hits give low values 0.937 | locus YOR231W, strain MKK1, hits give low values 1.01 | locus YPL256C, strain CLN2, hits give low values 1.03

Reference: PubChem BioAssay AID1159580 (chemical genetic matrix, 2015)
